# From publication PMC7862700, “An all-to-all approach to the identification of sequence-specific readers for epigenetic DNA modifications on cytosine”
# Legend:
# Assay in all cases: DAPPL (digital affinity profiling via proximity ligation, sequencing); 10 mM Tris-HCl pH 7.5, 50 mM NaCl, 1 mM DTT, 4% glycerol, room temperature, 30 min; GST-TFs on glutathione beads, 16-mer random dsDNA library, 0.1% formaldehyde crosslink after washing; high values mean tight binding
# Details in all cases: protein: recombinant; tags: N-terminal GST; dsDNA, one strand shown
# FLI1 = target: T1, FLI1 (Homo sapiens, UniProt Q01543 1-452)
# T1 sequence: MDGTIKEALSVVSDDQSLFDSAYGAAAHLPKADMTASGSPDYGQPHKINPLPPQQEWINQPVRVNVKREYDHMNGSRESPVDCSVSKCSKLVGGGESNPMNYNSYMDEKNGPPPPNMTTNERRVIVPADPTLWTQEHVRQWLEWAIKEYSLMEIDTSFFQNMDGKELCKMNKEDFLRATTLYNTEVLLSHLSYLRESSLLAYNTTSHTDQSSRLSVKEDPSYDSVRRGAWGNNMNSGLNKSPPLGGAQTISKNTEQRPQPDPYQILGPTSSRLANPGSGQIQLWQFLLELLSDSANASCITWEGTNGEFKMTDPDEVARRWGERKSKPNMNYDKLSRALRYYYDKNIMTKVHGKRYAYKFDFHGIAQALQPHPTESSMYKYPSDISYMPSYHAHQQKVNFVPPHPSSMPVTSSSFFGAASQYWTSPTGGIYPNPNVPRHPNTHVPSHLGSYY
# Procedure, shortened: (§1)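 A tag-only sample was pooled with DNA-barcoded human transcription factors that had been expressed in yeast as GST fusions and captured on glutathione beads. The pools were incubated for 30 min at room temperature with 200 nmole of a random double-stranded 16-mer DNA library in Tris/NaCl/DTT/glycerol buffer, then washed, crosslinked with 0.1% formaldehyde, proximity-ligated (BsaI/T4 ligase, 1 h, 37 °C), PCR-amplified and sequenced on an Illumina NextSeq500. Binding signal is each hexamer's read frequency for a factor divided by its frequency for the tag-only sample.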
# ELK1 = target: T2, ELK1 (Homo sapiens, UniProt P19419 1-428)
# T2 sequence: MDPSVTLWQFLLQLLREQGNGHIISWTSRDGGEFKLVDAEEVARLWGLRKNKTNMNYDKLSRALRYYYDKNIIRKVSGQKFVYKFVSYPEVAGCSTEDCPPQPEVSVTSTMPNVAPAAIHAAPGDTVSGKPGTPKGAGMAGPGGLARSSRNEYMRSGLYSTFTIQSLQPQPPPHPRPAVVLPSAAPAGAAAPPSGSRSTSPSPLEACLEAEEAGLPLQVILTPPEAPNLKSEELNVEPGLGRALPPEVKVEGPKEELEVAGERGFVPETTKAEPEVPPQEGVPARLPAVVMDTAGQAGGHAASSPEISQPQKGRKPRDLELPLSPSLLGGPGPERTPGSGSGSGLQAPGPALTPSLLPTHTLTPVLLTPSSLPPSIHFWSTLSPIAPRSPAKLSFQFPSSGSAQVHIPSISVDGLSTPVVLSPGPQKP
# Procedure, shortened: as §1
# GABPA = target: T3, GABPA (Homo sapiens, UniProt Q06546 1-454)
# T3 sequence: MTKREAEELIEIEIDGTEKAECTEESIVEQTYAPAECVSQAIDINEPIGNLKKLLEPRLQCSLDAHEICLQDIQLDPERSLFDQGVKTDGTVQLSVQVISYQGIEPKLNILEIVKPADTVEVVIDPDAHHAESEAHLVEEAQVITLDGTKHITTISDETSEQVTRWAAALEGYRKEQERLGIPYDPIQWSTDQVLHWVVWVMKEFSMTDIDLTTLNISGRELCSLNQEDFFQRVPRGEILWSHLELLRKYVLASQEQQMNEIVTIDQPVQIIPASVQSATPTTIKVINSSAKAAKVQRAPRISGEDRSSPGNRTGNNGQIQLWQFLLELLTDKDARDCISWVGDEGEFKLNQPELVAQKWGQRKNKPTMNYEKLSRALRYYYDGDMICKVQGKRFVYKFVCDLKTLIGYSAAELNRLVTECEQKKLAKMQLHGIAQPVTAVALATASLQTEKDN
# Procedure, shortened: as §1
# ERG = target: T4, ERG (Homo sapiens, UniProt P11308 1-479)
# T4 sequence: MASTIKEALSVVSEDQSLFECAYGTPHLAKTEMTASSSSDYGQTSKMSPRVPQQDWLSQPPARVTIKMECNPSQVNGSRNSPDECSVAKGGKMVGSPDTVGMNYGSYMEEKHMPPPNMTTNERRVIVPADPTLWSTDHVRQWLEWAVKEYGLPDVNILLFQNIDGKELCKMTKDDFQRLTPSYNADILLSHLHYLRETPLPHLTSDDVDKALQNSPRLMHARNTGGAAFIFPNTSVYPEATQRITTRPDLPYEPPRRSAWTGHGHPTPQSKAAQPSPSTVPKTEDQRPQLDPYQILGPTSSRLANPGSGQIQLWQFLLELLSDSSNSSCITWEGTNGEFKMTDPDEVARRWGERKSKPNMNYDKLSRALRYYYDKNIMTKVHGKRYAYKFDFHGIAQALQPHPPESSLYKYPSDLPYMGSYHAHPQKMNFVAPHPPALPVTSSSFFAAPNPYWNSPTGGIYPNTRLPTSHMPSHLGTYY
# Procedure, shortened: as §1
# ELF1 = ELF1 (Homo sapiens, UniProt P32519 1-619)
# Procedure, shortened: as §1
# EHF = target: T5, EHF (Homo sapiens, UniProt Q9NZC4 1-300)
# T5 sequence: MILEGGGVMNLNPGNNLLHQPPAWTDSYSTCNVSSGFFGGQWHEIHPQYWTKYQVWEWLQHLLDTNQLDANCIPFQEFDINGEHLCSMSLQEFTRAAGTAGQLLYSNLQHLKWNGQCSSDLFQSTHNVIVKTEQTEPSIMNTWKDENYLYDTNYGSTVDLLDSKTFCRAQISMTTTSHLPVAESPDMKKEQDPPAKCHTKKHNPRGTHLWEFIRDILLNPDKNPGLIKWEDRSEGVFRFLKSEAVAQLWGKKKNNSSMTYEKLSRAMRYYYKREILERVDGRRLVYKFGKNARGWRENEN
# Procedure, shortened: as §1
# SPI1 = SPI1 (Homo sapiens, UniProt P17947 1-270)
# Procedure, shortened: as §1
# SPIB = SPIB (Homo sapiens, UniProt Q01892 1-262)
# Procedure, shortened: as §1
# ELK3 = target: T6, ELK3 (Homo sapiens, UniProt P41970 1-407)
# T6 sequence: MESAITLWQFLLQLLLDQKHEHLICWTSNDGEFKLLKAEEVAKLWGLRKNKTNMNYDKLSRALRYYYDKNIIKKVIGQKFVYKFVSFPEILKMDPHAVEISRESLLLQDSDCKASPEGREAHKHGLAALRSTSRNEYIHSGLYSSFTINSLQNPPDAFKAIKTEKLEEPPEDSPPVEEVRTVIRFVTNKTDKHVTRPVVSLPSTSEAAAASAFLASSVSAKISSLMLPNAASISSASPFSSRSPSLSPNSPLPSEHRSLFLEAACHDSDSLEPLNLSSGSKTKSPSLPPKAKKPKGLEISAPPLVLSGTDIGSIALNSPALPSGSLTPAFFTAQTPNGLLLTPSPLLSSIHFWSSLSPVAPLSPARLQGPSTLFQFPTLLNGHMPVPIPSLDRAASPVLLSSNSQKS
# Procedure, shortened: as §1
# SPIB, sequence (Q01892 whole entry): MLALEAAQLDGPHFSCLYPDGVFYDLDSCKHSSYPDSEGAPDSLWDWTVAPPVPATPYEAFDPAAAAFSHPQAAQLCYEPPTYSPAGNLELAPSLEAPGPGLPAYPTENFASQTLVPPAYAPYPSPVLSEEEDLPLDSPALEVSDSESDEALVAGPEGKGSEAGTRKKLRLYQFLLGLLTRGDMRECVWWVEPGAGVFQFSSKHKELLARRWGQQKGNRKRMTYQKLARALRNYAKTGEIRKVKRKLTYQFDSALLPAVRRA
# ELF1, sequence (P32519 whole entry): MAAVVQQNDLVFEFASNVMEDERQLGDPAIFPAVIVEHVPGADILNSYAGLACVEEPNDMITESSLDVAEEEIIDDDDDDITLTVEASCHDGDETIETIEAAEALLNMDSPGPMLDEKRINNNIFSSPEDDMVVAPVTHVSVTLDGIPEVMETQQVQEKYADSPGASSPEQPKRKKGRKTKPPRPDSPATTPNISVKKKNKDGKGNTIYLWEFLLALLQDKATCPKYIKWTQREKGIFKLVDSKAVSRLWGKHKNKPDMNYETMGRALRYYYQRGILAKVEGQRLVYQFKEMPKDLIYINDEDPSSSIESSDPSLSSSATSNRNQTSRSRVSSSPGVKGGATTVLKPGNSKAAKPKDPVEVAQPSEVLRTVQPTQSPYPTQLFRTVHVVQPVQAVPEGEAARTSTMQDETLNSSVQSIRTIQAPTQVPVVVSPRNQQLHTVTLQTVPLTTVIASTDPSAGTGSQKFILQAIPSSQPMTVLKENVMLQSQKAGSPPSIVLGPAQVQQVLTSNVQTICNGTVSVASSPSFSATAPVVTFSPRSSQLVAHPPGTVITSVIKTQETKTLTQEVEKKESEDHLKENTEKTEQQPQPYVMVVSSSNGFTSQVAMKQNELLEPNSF
sequence,measurement,setting,value
AAAACC,binding signal,FLI1,"1.12 fold enrichment (6-mer frequency, TF over GST control)"
same,binding signal,ELK1,"1.05 fold enrichment (6-mer frequency, TF over GST control)"
same,binding signal,GABPA,"1.16 fold enrichment (6-mer frequency, TF over GST control)"
same,binding signal,ERG,"1.13 fold enrichment (6-mer frequency, TF over GST control)"
same,binding signal,ELF1,"1.21 fold enrichment (6-mer frequency, TF over GST control)"
same,binding signal,EHF,"1.18 fold enrichment (6-mer frequency, TF over GST control)"
same,binding signal,SPI1,"1.27 fold enrichment (6-mer frequency, TF over GST control)"
same,binding signal,SPIB,"1.19 fold enrichment (6-mer frequency, TF over GST control)"
same,binding signal,ELK3,"1.26 fold enrichment (6-mer frequency, TF over GST control)"
